Experimental data published in PubChem BioAssay (NCI).
This is part of a sample that, as a whole, favours compounds with a hit. Of some 83,000 tested, about 20% had one in any assay.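 Values shown are percent growth following 48 h exposure of cells in 96-well plates to a single concentration of compound; below 10 was considered active.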 Values without a mark were called inactive. The source made the active and inactive calls.

Each compound was assayed on UO-31 renal (assay: NCI-60 one-dose screen, 48 h (100 = growth as untreated, 0 = no growth, -100 = all killed)). Details: 10 µM unless noted.

Row | SMILES | growth
1 | O=C1Nc2ccccc2SC1c1ccccc1Cl (stereo not given) | 103%
2 | O=C(Nc1ccc(N2CCCCC2)c(Cl)c1)c1ccc(Br)o1 | 51.5%
3 | Nc1ccc(CCCCc2ccccc2)c(Cl)c1 | 63.9%
4 | C[C@@H]1CC[C@@H]2[C@@H]1[C@H](OC(=O)c1ccc3ccccc3c1)[C@]1(C3CCCCC3)C[C@@H](OC(=O)CO)[C@@]2(C)O1 | -43.6% (active)
5 | CO[C@H]1/C=C/O[C@@]2(C)Oc3c(C)c(O)c4c(c3C2=O)C(=O)C(/C=N/N(c2ccccc2)c2ccccc2)=C(NC(=O)/C(C)=C\C=C\[C@H](C)[C@H](O)[C@@H](C)[C@@H](O)[C@@H](C)[C@H](OC(C)=O)[C@@H]1C)C4=O | -19.3% (active)
6 | COc1cc(NC(=O)c2cccc(-c3cc(=O)c4c(O)c(OC)c(OC)cc4o3)c2)cc(OC)c1OC | 34.3%
7 | NC(N)=N/N=C/CO | 80.9%
8 | CCOC(=O)c1sc2ccc(NCc3nc[nH]c3C)cc2c1NC(=O)c1cc(OC)c(OC)c(OC)c1 | 70.4%
9 | CCCCCCCSc1ccc(C(=O)O)cc1 | 84%
10 | COc1cc2oc(-c3cccc(C(=O)Nc4ccc(C)cc4)c3)cc(=O)c2c(OC)c1OC | 44.3%
11 | C[C@@H]1C(=O)N(C[C@H](Cc2ccccc2)N(Cc2ccccc2)Cc2ccccc2)[C@]1(Cc1ccccc1)C(=O)OC(C)(C)C | 41.2%
12 | Cc1ccc(-n2nnc(C3=NCCc4c3[nH]c3ccc(Cl)cc43)c2C)cc1 | 57.8%
13 | COc1ccc(OC)c(/C=C2\COc3ccc(O)c(O)c3C2=O)c1 | -25.8% (active)
14 | CCOc1ccc2nc(-c3cccc(OCC(=O)NC(C)C)c3)nc(Nc3ccc(-c4cn[nH]c4)cc3)c2c1 | -13.3% (active)
15 | CN(C)c1ccc(C#Cc2c(F)cccc2Cl)cc1 | 41.2%
16 | Clc1ccc2[nH]c3c(NCCCN4CCOCC4)ncnc3c2c1 | 57.2%
17 | Cc1nc(C)c(-c2nn3c(-c4cccc(F)c4)nnc3s2)s1 | 83.9%
18 | CC1(C)N=C(N)N=C(N)N1c1ccc(Cl)c(Cl)c1 | 48.3%

Row | SMILES | growth
19 | CCOc1cccnc1/C=N/NC(N)=S | 9.56% (active)
20 | COc1cc2oc(-c3cccc(C(=O)Nc4ccc(C#N)cc4)c3)cc(=O)c2c(O)c1OC | 55.3%
21 | O=C1NCC(=O)N(Cc2ccco2)[C@H]1Cc1ccccc1 | 99.8%
22 | O=C(Nc1ccccn1)[C@H](O)[C@@H](O)C(=O)N1CCOCC1 | 104%
23 | CCOC(=O)Cc1csc2nc(-c3ccccc3)nn12 | 97%
24 | CN(C)c1ccc(/C=C/c2c(F)cccc2F)cc1 | 55.6%
25 | CCOc1cc(C2C(Cl)C(=O)N2n2cnnc2)ccc1O (stereo not given) | 86%
26 | Nc1ccn(C2OC(F)(CO)C(O)C2F)c(=O)n1 (stereo not given) | 10.7%
27 | CC(=O)C(C(C)=O)c1nc2sc3cc(Cl)ccc3n2c(=N)c1C#N | 58.4%
28 | O=C(CC1Sc2ccccc2NC1=O)NNc1ccc(F)cc1 (stereo not given) | 48.4%
29 | CN(C)c1ccc2cc(-c3ccc(Cl)c(Cl)c3)c(N)nc2c1 | 33.2%
30 | Nc1c(C(=O)Nc2ccccc2)sc2nc3c(cc12)CCCCCC3 | 16.6%
31 | O=C(Nc1cccc2[nH]c(C(F)(F)F)nc12)c1cc(Cl)ccc1Cl | -3.23% (active)
32 | NC(=S)N/N=C/C(=O)O | 38.8%
33 | COc1cc(/C=C2\C=C(c3ccccc3)N(CCc3ccccc3)C2=O)cc(OC)c1OC | 69.2%
34 | C(=C\c1nc2ccccc2[nH]1)/c1nc2ccccc2[nH]1 | 81.8%
35 | C=C(Cl)COC(=O)C(C)(C)O | 92.7%
